From PubChem
Shown is part of a subset that was picked to be rich in hits.
CBX7 inh – CBX7 chromodomain binding inhibitors, primary screen, biochemical, AlphaScreen | normalised signal (fraction of DMSO) (test concentration not listed) | AlphaScreen His6-CBX7 / biotin-H3K27me3 peptide binding; stronger effect = lower value | hit rate 1.1% among 66,000 | Chromobox protein homolog 7 (Homo sapiens), O95931; in the data active = normalised signal below about 0.5
Target sequence (O95931 whole entry, looked up): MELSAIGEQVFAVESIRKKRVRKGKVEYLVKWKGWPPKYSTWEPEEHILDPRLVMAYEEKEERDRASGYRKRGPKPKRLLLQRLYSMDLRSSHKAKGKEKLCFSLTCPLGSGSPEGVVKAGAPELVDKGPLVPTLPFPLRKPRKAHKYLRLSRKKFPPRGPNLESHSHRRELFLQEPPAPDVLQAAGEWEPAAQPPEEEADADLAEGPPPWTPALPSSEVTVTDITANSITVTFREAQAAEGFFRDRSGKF
The depositor's hits bear a star; ! = not confirmed by another sample.

SMILES	CBX7 inh
COc1ccccc1OCc1nc(C#N)c(N(C)C)o1	0.95
CC(C)CCOc1cccc(C(=O)Nc2ccc3nn(-c4cccc(Cl)c4)nc3c2)c1	1
NS(=O)(=O)c1ccc(CCNC(=O)CC2Oc3ccccc3NC2=O)cc1 (stereo unspecified)	1.2
CCOc1ccc2nc(N3CCCC(C(=O)Nc4c(C)cccc4C)C3)sc2c1 (stereo unspecified)	1.3
Clc1cccc(-n2nnnc2C(c2ccccc2Cl)N2CCOCC2)c1 (stereo unspecified)	1.1
CC(C)Cc1ccc(-c2csc(Nc3ccc4c(c3)OCO4)n2)cc1	0.19*!
Fc1ccc(Cn2c(-c3cncs3)nc3ccccc32)c(Cl)c1	0.98
CC(C)(C)c1ccc(-c2nnc3sc(-c4ccccn4)nn23)cc1	0.11*
CCCn1cc(C2CC(=O)N(c3ccc(Br)cc3)C2=O)c2ccccc21 (stereo unspecified)	1.1
O=C(NC1CCCC1)C1c2ccccc2C(=O)N1c1cccc(C(F)(F)F)c1 (stereo unspecified)	0.89
CCOc1ccc(-c2cc(C(=O)NCCN(CC)c3ccccc3)c3ccccc3n2)cc1	0.94
N#Cc1nc(COc2ccc(Br)cc2)oc1N1CCCC1	0.47*
CC1CN(S(=O)(=O)c2ccc(C(=O)Nc3nnc(-c4cccs4)o3)cc2)CC(C)O1 (stereo unspecified)	0.77
Cc1cccc(-c2nc(Nc3ccc(F)cc3F)c3ccccc3n2)c1	0.97
O=C(c1ccc2c(c1)N(Cc1ccccc1)CCS2)N1CCN(c2ccccn2)CC1	0.62
N#Cc1nc(COc2ccc(Br)cc2)oc1N1CCCCCC1	0.42*
COc1ccc(-c2csc(Nc3ccc(Oc4ccccc4)cc3)n2)cc1Br	0.42*!
CC(C)c1ccc(C(c2ccccc2)N2CCN(C(=O)CCc3c[nH]c4ccccc34)CC2)cc1 (stereo unspecified)	0.59
O=C(O)c1ccc(-c2nc(-c3ccc(-c4ccccc4)cc3)c(-c3ccc(-c4ccccc4)cc3)[nH]2)cc1	0.54
CCCCNC(=O)c1ccc(Cl)c(NC2=NC3CS(=O)(=O)CC3S2)c1 (stereo unspecified)	1.1
CCOc1ccc(-n2c(Cc3cc(=O)[nH]c(=O)[nH]3)nnc2SCC(=O)Nc2cccc(F)c2)cc1	0.84
COCc1nnc(NC(=O)c2ccc(S(=O)(=O)N3CCCCC3C)cc2)o1 (stereo unspecified)	0.74
COc1cc2c(C(=O)NCc3cccnc3)cn(CC(C)C)c(=O)c2cc1OC	0.94
Clc1ccc(OCc2nc(-c3ccccn3)no2)c(Cl)c1	0.77
Cc1cccc(NC(=O)Cn2cc3c(n2)CCCC3)c1C	1.1
SMILES	CBX7 inh
CCC(=O)N1CCc2cc(S(=O)(=O)CCC(=O)NCc3ccccc3)ccc21	1.1
N#Cc1nc(COc2ccc(Cl)cc2)oc1N1CCOCC1	1.2
Brc1ccc2nc(-c3ccccc3)cn2c1	1.1
CCOc1ccccc1Nc1nc(-c2c(C)nc3sccn23)cs1	1
Cc1cc(C)n(-c2nc3ccccc3nc2Nc2ccc(F)cc2)n1	1.2
CCc1c(C)nc2cc(-c3ccc(C)cc3)[nH]n2c1=O	1
O=C(NCCN1CCOCC1)c1cc2c(s1)CS(=O)(=O)C2	1.1
CCN1C(=O)c2ccccc2S(=O)c2ccc(C(=O)N3CCC(Cc4ccccc4)CC3)cc21 (stereo unspecified)	0.92
COc1ccc(-c2nnc(NC(=O)c3ccc(S(=O)(=O)N4CCCC4)cc3)o2)c(OC)c1	0.83
CCCOc1ccc(N2C(=O)CC(N3CCN(Cc4ccc5c(c4)OCO5)CC3)C2=O)cc1 (stereo unspecified)	0.97
CCCCOc1ccc(-c2nc3c(C(=O)OC)c[nH]n3c2NC2CCCCCC2)cc1	0.21*
CCc1ccc(NC2c3ccccc3C(=O)N2c2ccc(Cl)cc2)cc1 (stereo unspecified)	0.68
COc1ccccc1Nc1cc(C)nc2c(C)cccc12	1.1
CCOC(=O)c1cnc2c(OC)cccc2c1N1CCN(c2ccccc2F)CC1	0.43*
CCc1nnc(NC(=O)c2ccc(S(=O)(=O)N(CC(C)C)CC(C)C)cc2)o1	0.1*
Cc1ccc2oc(-c3cccc(NC(=O)c4ncn[nH]4)c3)nc2c1	0.076*
Cc1ccn2c(Nc3c(C)cccc3C)c(-c3cccs3)nc2c1	1
CCCc1c2c(nn1-c1ccccc1F)CC(C)(C)CC2=O	1.2
CCCN(CCC)S(=O)(=O)c1ccc(C(=O)Nc2nnc(-c3cccs3)o2)cc1	0.93
CC(C)(C)n1cnc2cc(NCc3cccc4ccccc34)ccc21	0.6
Cn1cc(CC(=O)NCCCN2CCCC2)c2ccccc21	0.96
Cc1ccc(CNC(=O)c2ccc3c(c2)N(Cc2ccccc2C)C(=O)c2ccccc2S3)cc1	0.93
CCCN1CCN(C(=O)C2CCCN(c3nc4ccc(OCC)cc4s3)C2)CC1 (stereo unspecified)	0.29*
Cc1ccc(-n2ncnc2-c2cccs2)cc1Cl	1
c1ccc2cc(-c3csc(Nc4ccc5c(c4)OCO5)n3)ccc2c1	0.5*
SMILES	CBX7 inh
CCOc1nnc(-c2ccc(OC)cc2)c2ccccc12	0.81
Brc1ccc(OCc2ccccc2)c2ncccc12	1
CCC(C)NC(=O)CS(=O)(=O)Cc1nc(-c2ccccc2C)oc1C (stereo unspecified)	1.2
COc1ccc(C)cc1S(=O)(=O)NCCc1c(C)[nH]c2ccc(C)cc12	0.4*
CC1CN(S(=O)(=O)c2ccc(C(=O)Nc3nnc(-c4ccc(F)cc4)o3)cc2)CC(C)O1 (stereo unspecified)	0.012*
CCc1cc2c(C)cc(=O)oc2c(CN2CCCCCC2)c1O	0.96
